Compounds without any hit were thinned out: in the full panel of roughly 83,000, 20% have a hit.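 Note: values are percent growth. 100 is the growth of untreated cells, values between 100 and 0 indicate rising inhibition; between -100 and 0 indicates cell death.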 Calls of active or inactive are those of the source. How the source made its calls: active means growth percent below 10; inactive means the rest.

In the test the test system is HL-60(TB) leukemia. Nature of the test: NCI-60 one-dose screen, 48 h (100 = growth as untreated, 0 = no growth, -100 = all killed). As to conditions: 10 µM unless noted.
As to `Cc1ccc(-n2c(-c3cc4ccccc4nc3Cl)noc2=O)cc1`, the growth was 85.1% (inactive).

As to `COc1ccc2[nH]c(=O)c(CSc3nccc(-c4ccc(Cl)cc4)n3)cc2c1`, the growth was 29.3% (inactive).

`CN(C)c1ccnc(CNCCSC2(c3ccc(C(F)(F)F)cc3)c3ccccc3C=Cc3ccccc32)c1`: the growth is -34.1% (active).

`Cn1c(O)c(N=Nc2nc(-c3cc4ccccc4oc3=O)cs2)c2cc(Br)ccc21`: the growth was 96.6% (inactive).

Regarding `O=C(Cn1nc(-c2ccccc2)ccc1=O)N/N=C/c1ccc(N2CCOCC2)cc1`, the growth is 96.3% (inactive).

On to `COc1cc(CNC(=O)/C=C/c2ccc3c(c2)OCO3)ccc1OCc1cn(-c2ccc([N+](=O)[O-])cc2)nn1`, for which the growth was 97% (inactive).

For the compound `CN1CCc2c(sc3ncnc(N/N=C/c4ccc5ccccc5c4)c23)C1`, the growth was -14.6% (active).

Consider `CC[C@]12C=CCN3CC[C@@]4(c5cc(C#CCNc6ccc(C)c(Nc7nccc(-c8cccnc8)n7)c6)c(OC)cc5N(C)[C@H]4[C@@](O)(C(=O)OC)[C@@H]1OC(C)=O)C32` (stereo partly drawn), for which the growth is 30.8% (inactive).

As to `O=C(c1ccccc1)C(c1c[nH]c2ccccc12)c1c[nH]c2ccccc12`, the growth is 53.8% (inactive).

Turning to `O=C(Nc1nc2ccc([N+](=O)[O-])cc2s1)Nc1ccccc1F`, the growth was -8.08% (active).

With `COc1ccc(N=Nc2c(N)nn3c(-c4cc5ccccc5oc4=O)ccnc23)cc1`, the growth was 73.9% (inactive).

With `O=C(N/N=C/c1c[nH]c2ccccc12)Nc1ccc(F)c(Cl)c1`, the growth is 15.9% (inactive).

As for `COc1ccc2[nH]cc(-c3nnc(N)nc3-c3cn(C)c4ncc(Br)cc34)c2c1`, the growth is 35% (inactive).

The record behind these values is PubChem BioAssay (NCI).
